Measurements as given in ChEMBL document CHEMBL2218924, “A broad activity screen in support of a chemogenomic map for kinase signalling research and drug discovery” (Biochem J, 2013).

How the values were obtained:
[1] = target: Serine/threonine-protein kinase SIK1 (Homo sapiens) (UniProt P57059); details: at 10 µM
[2] = target: SRSF protein kinase 2 (Homo sapiens) (UniProt P78362); details: at 1 µM
[3] = target: SRSF protein kinase 2 (Homo sapiens) (UniProt P78362); details: at 10 µM
[4] = target: Serine/threonine-protein kinase 33 (Homo sapiens) (UniProt Q9BYT3); details: at 1 µM
Chain of Serine/threonine-protein kinase 33 (Homo sapiens) (Q9BYT3 whole entry, looked up): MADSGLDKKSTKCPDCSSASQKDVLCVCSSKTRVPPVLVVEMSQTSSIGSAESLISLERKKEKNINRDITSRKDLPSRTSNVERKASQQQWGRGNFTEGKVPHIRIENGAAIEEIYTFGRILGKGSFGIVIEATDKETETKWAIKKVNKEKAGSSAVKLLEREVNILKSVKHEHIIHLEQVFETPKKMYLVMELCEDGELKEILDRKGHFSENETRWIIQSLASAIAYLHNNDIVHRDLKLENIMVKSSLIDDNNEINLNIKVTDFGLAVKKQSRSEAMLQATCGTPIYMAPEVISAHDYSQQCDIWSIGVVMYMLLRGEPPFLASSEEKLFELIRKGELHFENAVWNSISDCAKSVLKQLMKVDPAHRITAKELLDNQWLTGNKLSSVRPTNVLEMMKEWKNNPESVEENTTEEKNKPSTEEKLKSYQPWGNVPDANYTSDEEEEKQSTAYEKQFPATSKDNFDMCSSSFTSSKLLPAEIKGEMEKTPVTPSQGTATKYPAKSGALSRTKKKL

[5] = target: Serine/threonine-protein kinase 33 (Homo sapiens) (UniProt Q9BYT3); details: at 10 µM
[6] = target: Serine/threonine-protein kinase PLK2 (Homo sapiens) (UniProt Q9NYY3); details: at 1 µM
Chain of Serine/threonine-protein kinase PLK2 (Homo sapiens) (Q9NYY3 whole entry, looked up): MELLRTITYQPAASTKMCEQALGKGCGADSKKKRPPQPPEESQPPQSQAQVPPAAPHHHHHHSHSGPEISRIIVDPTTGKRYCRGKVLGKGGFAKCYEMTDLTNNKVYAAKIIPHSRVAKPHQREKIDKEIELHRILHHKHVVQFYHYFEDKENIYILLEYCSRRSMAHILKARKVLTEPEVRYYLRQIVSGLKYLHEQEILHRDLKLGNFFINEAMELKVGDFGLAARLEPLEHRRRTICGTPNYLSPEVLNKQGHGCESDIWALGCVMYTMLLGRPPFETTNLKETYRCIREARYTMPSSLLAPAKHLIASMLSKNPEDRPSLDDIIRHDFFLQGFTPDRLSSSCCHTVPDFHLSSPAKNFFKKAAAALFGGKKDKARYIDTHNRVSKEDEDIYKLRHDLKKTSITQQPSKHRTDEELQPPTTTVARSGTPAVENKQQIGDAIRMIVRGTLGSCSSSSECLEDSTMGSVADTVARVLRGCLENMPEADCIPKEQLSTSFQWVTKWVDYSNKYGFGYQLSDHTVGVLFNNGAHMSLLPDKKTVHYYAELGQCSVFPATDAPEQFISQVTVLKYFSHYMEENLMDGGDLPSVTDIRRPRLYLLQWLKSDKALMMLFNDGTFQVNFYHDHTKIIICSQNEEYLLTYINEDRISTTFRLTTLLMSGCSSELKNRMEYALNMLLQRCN

[7] = target: Serine/threonine-protein kinase PLK2 (Homo sapiens) (UniProt Q9NYY3); details: at 10 µM
[8] = target: Tyrosine-protein kinase SYK (Homo sapiens) (UniProt P43405); details: at 1 µM
[9] = target: Tyrosine-protein kinase SYK (Homo sapiens) (UniProt P43405); details: at 10 µM
[10] = target: T1, Mitogen-activated protein kinase kinase kinase 7 (Homo sapiens) (UniProt O43318); details: at 1 µM
T1 sequence (whole entry): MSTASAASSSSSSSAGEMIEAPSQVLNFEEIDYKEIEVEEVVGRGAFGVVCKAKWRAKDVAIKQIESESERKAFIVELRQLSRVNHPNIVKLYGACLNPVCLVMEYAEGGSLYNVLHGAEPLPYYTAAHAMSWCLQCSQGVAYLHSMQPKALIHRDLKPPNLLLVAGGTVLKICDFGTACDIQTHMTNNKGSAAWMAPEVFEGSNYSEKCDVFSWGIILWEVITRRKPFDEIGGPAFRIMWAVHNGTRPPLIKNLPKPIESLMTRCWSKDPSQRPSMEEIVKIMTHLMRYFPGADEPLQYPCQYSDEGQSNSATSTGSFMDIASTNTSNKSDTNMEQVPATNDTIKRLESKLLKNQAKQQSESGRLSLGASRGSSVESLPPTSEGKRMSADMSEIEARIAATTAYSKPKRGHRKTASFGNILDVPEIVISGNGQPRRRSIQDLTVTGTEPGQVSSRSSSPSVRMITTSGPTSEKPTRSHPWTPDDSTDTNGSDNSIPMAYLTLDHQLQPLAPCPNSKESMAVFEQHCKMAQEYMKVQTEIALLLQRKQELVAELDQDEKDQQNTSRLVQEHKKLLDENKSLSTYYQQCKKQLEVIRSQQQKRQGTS

[11] = target: T1, Mitogen-activated protein kinase kinase kinase 7 (Homo sapiens); details: at 10 µM
[12] = target: T2, Serine/threonine-protein kinase TAO1 (Homo sapiens) (UniProt Q7L7X3); details: at 1 µM
T2 sequence (whole entry): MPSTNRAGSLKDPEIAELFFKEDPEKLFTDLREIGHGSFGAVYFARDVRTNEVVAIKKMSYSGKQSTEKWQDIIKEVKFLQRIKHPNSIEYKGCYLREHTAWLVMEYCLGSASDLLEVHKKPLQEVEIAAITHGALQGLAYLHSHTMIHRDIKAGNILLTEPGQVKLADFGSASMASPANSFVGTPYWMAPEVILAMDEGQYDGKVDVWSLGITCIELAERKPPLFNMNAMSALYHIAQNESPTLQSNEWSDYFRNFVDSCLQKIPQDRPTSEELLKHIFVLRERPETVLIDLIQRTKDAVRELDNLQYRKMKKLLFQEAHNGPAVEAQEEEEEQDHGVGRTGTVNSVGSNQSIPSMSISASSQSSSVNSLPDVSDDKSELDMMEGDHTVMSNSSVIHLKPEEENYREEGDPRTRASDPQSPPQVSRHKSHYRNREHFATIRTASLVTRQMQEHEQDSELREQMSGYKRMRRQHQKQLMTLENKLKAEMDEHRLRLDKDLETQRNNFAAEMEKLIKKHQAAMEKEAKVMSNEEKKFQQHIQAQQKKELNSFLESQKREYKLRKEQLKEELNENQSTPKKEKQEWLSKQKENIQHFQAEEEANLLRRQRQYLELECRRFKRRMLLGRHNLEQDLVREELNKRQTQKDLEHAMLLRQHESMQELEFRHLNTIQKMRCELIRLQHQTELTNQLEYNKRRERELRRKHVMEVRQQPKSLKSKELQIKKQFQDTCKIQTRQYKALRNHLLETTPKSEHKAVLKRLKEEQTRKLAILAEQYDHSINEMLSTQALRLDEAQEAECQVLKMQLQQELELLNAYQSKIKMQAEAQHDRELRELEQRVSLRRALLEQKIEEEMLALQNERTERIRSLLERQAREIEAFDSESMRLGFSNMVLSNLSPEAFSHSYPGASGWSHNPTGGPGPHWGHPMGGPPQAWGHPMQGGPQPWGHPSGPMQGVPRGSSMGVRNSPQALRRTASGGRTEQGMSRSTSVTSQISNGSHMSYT

[13] = target: T2, Serine/threonine-protein kinase TAO1 (Homo sapiens); details: at 10 µM
[14] = target: T3, Serine/threonine-protein kinase TAO2 (Homo sapiens) (UniProt Q9UL54); details: at 1 µM
T3 sequence (whole entry): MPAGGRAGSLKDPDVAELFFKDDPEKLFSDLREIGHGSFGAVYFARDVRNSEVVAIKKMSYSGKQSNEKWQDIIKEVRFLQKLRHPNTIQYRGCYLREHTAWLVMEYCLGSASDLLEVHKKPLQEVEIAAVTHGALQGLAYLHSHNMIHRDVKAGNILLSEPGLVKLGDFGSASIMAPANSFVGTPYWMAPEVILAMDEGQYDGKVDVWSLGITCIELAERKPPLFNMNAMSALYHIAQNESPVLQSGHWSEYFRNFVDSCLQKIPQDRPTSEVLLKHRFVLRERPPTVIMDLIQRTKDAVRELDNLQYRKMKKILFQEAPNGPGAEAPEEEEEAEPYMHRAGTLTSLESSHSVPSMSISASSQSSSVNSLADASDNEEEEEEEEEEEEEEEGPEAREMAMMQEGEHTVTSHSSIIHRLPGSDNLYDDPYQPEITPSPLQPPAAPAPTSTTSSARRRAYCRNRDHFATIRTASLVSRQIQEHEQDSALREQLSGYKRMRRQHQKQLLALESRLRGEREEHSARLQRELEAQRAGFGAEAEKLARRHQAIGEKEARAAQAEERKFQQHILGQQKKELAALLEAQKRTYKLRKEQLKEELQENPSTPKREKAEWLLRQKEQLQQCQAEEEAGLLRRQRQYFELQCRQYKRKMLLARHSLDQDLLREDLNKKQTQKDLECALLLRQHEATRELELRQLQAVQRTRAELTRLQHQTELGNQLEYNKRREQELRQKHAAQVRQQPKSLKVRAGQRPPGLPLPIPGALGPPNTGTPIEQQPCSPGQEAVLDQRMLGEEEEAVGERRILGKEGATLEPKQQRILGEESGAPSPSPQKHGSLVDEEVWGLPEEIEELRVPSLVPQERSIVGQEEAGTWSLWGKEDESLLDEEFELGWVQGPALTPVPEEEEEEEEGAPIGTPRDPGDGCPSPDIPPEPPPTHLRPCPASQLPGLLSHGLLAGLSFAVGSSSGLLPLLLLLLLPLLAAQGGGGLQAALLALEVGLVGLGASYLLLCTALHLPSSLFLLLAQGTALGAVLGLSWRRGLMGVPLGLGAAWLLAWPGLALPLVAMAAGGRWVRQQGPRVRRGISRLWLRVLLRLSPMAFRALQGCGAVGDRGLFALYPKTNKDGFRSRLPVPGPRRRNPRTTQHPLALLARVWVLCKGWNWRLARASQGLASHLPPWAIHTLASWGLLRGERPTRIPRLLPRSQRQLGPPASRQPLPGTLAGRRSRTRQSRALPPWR

[15] = target: T3, Serine/threonine-protein kinase TAO2 (Homo sapiens); details: at 10 µM
[16] = target: T4, Serine/threonine-protein kinase TAO3 (Homo sapiens) (UniProt Q9H2K8); details: at 1 µM
T4 sequence (whole entry): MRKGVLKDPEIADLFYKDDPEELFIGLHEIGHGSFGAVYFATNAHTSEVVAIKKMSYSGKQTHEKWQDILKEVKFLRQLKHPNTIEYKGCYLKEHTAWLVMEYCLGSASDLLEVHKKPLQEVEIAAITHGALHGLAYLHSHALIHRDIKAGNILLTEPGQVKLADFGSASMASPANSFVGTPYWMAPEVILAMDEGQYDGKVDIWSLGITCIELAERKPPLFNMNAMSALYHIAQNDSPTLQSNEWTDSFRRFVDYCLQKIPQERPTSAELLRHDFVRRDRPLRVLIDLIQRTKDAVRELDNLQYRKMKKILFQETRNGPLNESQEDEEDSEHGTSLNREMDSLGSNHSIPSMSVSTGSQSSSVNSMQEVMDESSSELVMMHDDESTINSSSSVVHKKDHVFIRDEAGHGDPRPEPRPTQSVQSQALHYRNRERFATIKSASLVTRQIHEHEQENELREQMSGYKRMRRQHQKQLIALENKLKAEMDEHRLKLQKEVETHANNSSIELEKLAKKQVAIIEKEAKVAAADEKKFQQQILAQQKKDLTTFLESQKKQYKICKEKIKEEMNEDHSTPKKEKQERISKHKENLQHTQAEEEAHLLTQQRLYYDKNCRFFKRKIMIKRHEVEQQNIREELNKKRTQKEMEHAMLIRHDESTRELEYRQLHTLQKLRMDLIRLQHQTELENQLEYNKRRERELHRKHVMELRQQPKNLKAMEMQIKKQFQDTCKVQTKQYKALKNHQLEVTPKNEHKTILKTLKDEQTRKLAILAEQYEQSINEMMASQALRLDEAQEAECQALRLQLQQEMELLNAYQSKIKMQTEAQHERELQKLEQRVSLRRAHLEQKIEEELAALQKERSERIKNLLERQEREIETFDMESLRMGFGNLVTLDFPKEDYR

[17] = target: T4, Serine/threonine-protein kinase TAO3 (Homo sapiens); details: at 10 µM
[18] = target: T5, Serine/threonine-protein kinase TBK1 (Homo sapiens) (UniProt Q9UHD2); details: at 1 µM
T5 sequence (whole entry): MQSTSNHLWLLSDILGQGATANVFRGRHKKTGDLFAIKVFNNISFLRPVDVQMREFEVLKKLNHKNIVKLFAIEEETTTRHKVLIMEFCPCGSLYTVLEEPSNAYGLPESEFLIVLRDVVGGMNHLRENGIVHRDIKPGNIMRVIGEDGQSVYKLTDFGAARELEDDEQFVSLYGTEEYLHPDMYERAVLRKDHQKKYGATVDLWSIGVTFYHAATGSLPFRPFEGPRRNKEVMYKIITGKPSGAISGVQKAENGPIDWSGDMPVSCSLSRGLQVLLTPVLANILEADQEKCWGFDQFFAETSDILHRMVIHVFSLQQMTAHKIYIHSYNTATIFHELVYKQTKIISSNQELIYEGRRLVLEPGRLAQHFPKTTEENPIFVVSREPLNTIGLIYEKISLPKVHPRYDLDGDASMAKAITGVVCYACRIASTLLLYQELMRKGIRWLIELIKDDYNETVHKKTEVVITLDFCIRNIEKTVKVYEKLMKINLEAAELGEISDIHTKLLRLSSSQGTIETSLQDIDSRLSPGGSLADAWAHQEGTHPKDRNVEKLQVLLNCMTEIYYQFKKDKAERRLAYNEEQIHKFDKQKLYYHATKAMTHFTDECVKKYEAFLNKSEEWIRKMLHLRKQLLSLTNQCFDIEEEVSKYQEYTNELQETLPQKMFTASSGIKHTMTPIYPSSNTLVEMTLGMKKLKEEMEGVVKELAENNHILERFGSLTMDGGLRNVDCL

[19] = target: SRSF protein kinase 1 (Homo sapiens) (UniProt Q96SB4); details: at 1 µM
Chain of SRSF protein kinase 1 (Homo sapiens) (Q96SB4 whole entry): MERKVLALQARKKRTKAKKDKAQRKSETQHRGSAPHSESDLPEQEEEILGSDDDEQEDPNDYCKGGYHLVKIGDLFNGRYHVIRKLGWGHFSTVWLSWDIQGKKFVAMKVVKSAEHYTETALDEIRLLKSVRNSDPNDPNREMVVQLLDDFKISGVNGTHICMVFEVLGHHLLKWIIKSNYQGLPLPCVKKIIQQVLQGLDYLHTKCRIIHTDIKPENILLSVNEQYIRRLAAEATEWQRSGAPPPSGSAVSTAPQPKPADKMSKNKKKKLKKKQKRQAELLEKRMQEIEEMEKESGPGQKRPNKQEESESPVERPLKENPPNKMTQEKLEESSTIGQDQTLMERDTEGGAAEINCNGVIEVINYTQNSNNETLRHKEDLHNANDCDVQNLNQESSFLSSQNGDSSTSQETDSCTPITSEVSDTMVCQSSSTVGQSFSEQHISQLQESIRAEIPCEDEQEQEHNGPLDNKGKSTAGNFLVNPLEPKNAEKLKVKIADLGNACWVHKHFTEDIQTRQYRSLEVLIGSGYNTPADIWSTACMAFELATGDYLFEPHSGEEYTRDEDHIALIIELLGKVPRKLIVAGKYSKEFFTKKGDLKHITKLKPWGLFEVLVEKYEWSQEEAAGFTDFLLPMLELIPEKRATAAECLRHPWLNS

[20] = target: SRSF protein kinase 1 (Homo sapiens) (UniProt Q96SB4); details: at 10 µM

Chain of Serine/threonine-protein kinase SIK1 (Homo sapiens) (P57059 whole entry): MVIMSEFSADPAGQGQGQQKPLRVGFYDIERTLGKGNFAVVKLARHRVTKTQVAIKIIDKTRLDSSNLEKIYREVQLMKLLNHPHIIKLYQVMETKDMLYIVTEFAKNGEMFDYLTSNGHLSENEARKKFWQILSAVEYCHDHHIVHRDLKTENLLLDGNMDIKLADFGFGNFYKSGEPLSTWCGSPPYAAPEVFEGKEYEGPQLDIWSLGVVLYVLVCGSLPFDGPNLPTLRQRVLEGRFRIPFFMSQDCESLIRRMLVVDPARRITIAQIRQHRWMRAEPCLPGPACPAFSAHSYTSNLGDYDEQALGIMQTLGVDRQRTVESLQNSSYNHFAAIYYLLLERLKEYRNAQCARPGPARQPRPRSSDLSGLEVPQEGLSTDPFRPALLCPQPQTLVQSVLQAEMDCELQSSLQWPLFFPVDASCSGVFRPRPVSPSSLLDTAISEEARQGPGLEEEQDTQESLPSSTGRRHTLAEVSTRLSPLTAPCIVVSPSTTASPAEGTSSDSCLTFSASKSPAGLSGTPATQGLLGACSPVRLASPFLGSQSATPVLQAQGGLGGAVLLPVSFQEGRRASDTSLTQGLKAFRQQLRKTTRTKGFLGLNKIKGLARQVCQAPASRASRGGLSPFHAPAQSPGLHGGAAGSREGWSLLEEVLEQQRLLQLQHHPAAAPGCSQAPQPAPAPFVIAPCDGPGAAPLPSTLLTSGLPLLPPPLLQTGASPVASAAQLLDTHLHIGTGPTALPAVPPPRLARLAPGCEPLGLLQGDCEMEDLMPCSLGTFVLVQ
Chain of SRSF protein kinase 2 (Homo sapiens) (P78362 whole entry, looked up): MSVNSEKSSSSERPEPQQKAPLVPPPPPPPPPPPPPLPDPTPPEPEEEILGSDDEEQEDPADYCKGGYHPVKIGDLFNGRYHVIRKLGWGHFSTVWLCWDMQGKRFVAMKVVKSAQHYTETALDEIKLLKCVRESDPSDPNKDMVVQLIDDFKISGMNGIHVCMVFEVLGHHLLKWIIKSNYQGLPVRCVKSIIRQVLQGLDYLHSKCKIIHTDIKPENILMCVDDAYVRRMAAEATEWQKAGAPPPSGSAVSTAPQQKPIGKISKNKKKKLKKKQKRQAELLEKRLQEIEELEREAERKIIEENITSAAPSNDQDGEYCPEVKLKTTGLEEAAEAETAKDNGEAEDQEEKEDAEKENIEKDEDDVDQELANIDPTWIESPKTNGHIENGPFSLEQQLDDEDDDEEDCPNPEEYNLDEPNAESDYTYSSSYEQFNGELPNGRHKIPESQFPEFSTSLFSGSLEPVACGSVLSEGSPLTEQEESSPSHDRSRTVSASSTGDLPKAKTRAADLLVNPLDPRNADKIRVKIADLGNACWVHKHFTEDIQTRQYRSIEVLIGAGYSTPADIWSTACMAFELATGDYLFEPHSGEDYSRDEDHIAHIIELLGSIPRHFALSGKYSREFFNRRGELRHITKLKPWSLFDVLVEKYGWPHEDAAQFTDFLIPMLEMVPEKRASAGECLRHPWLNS

| Compound | residual activity [1] | residual activity [2] | residual activity [3] | residual activity [4] | residual activity [5] | residual activity [6] | residual activity [7] | residual activity [8] | residual activity [9] | residual activity [10] | residual activity [11] | residual activity [12] | residual activity [13] | residual activity [14] | residual activity [15] | residual activity [16] | residual activity [17] | residual activity [18] | residual activity [19] | residual activity [20] |
| --- | --- | --- | --- | --- | --- | --- | --- | --- | --- | --- | --- | --- | --- | --- | --- | --- | --- | --- | --- | --- |
| O=C1Nc2ccc(Cl)cc2/C1=C/c1cc(Cl)c(O)c(Cl)c1 | 71% | 100% | 69% | 88% | 94% | 94% | 92% | 96% | 56% | 83% | 75% | 62% | 35% | 72% | 58% | 61% | 52% | 59% | – | – |
| NC(=O)Nc1sc(-c2ccc(F)cc2)cc1C(N)=O | 5% | 102% | 75% | 89% | 63% | 101% | 73% | – | – | – | – | – | – | 39% | 6% | 61% | 16% | 35% | 105% | 78% |
| CC(C)(C)c1nc2c3ccc(F)cc3c3c(=O)[nH]ccc3c2[nH]1 | 42% | – | 73% | 34% | 24% | 49% | 44% | – | – | 44% | 62% | 56% | 24% | – | – | 68% | 73% | 15% | 99% | – |
| CCOC(=O)c1c(C)[nH]c(/C=C2\C(=O)Nc3ccccc32)c1C | 91% | 93% | 89% | 89% | 97% | – | – | – | – | 89% | 98% | – | – | – | – | – | – | 92% | 92% | 97% |
| O=C(O)/C=C/c1cc(Br)c(Br)c(Br)c1Br | 98% | 103% | 89% | 103% | 99% | 39% | – | 108% | 84% | 107% | 95% | 77% | 29% | 84% | 68% | 81% | 26% | 69% | – | – |
| O=C1NC(=O)C(c2c[nH]c3ccccc23)=C1c1c[nH]c2ccccc12 | 7% | 74% | 22% | – | 71% | – | – | 120% | 82% | – | 75% | – | – | 82% | 35% | 69% | 26% | 70% | 63% | 6% |
| Cc1cc(C)c(/C=C2\C(=O)Nc3ccccc32)[nH]1 | – | – | – | 69% | 47% | – | – | – | – | 76% | 71% | – | – | – | 105% | – | – | – | 104% | – |
